From PubChem BioAssay
In the library only some 10% were active in any assay of this set; here they are far more common.
PNC assembly inh: High Content Assay for Compounds that inhibit the Assembly of the Perinucleolar Compartment. PC3M PTB-GFP, PNC prevalence imaging, 16 h; stronger effect = lower value. activity change (PNC), negative = inhibition, % at 10 µM. 3.1% of 140,000 active. AID 2417, 2010;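 active = readout at or below -70, meaning at least 70% loss of cells showing the perinucleolar compartment, a nuclear body marking cancer cells; inconclusive = readout between -30 and a set limit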;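 also: plate controls were DMSO wells for no effect and camptothecin positive control wells for full effect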
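PC3M cells stably expressing PTB-GFP, 750–1000 cells/well, treated 16 h at 37 °C with compound (23 nl of library stock), in duplicate. After paraformaldehyde fixation and Hoechst stain, imaged at 20x; PNC prevalence scored by image analysis.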
ALDH1A1 block: qHTS Assay for Inhibitors of Aldehyde Dehydrogenase 1 (ALDH1A1); Aldehyde dehydrogenase 1A1 (Homo sapiens), P00352; Purified ALDH1A1, NADH fluorescence, propionaldehyde substrate; Potency, µM (series often up to 75.3 µM), without a hit: at the top dose activity, negative = inhibition, hits mostly inhibitors; 7.3% of 220,000 active; AID 1030, 2008;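 also: potency is read from the fitted curve at half-maximal effect; plate controls were no enzyme wells and a reference inhibitor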
Luc counter: Counterscreen for Luciferase (Kinase-Glo TM) Inhibition. Luciferin 4-monooxygenase (Photuris pensylvanica), Q27757. Kinase-Glo luciferase, ATP luminescence, 8 min. Potency, µM (highest dose often 38.3 µM), for inactives: at the highest dose activity change, negative = inhibition, actives largely listed as inhibitors. 0.28% of 200,000 active. AID 1379, 2008; active = well fitted inhibition curve with a large enough effect; inconclusive = small, poorly fitted or top-dose-only effect; also: potency is read from the fitted curve at half-maximal effect; nearly all actives have a fitted effect of over 60% in size
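Light output from Kinase-Glo luciferase with luciferin and 10 uM ATP in 50 mM imidazole pH 7.2, KCl, MgCl2, Tween 20, BSA; compound pin-delivered, 8-min ambient incubation, then luminescence read.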
HPGD inh: qHTS Assay for Inhibitors of HPGD (15-Hydroxyprostaglandin Dehydrogenase) | 4.3% of 150,000 active | AID 894, 2007 | purified HPGD, NADH fluorescence kinetic, PGE2 substrate | Potency, µM, inactives show top-dose activity change, negative = inhibition, usual class: inhibitors; also: potency is read from the fitted curve at half-maximal effect
Target sequence (P15428 whole entry, looked up): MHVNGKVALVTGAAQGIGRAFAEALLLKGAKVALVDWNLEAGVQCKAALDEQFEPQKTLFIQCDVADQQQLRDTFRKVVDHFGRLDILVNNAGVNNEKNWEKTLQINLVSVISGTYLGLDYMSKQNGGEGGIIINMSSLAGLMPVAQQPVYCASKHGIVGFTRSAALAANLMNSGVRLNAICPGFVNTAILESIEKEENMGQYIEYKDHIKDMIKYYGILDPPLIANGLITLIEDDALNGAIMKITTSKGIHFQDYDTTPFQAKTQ
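20 nM HPGD preincubated 15 min at room temperature with compound in 50 mM Tris-HCl pH 8, 0.01% Tween 20. Started with 1 mM NAD+ and 30 uM prostaglandin E2; NADH fluorescence (360/450 nm) read 5 times over 30-s intervals, last minus first.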
LMNA splice mod: qHTS Assay for Modulators of Lamin A Splicing. HeLa LMNA splicing GFP/RFP minigene ratio, 48 h. 0.01% of 200,000 active. Potency, µM (highest dose often 46.1 µM), without a hit: at the highest dose ratio change, negative = inhibition, most hits filed as inhibitors; active = well fitted inhibition curve with a large enough effect in the signal ratio, with a control signal flat, not every such curve was filed as active; inconclusive = small, poorly fitted or top-dose-only effect, or effect the other way, or a change in a side signal; the % refers to the signal ratio; also: potency is read from the fitted curve at half-maximal effect
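S3 HeLa stable clones carrying a lamin A-EGFP splicing minigene plus DsRed2 were seeded at 600 cells/well in Opti-MEM with 2% FBS, pin-dosed and incubated 48 h at 37°C. Acumen cytometry (488 nm) gave the GFP/RFP total-intensity ratio.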
* marks the source's active call; other numbers are inactive results; u = inconclusive; x = not tested or not shown; [ ] = dose if it differs, or a comment. Unless noted, calls follow the shape of the dose curve; as a rule, active = well fitted inhibition curve with a large enough effect (not every such curve was filed as active); inconclusive = small, poorly fitted or top-dose-only effect, or another doubt; inactive = no such curve, though single readings can be large or run the other way. Unless noted, % is scaled to controls: 0 for no effect and ±100 for the full control effect.

SMILES	PNC assembly inh	ALDH1A1 block	Luc counter	HPGD inh	LMNA splice mod
COc1ccccc1Cn1nnc2c(=O)[nH]c(C3CCN(C(=O)c4ccc(F)cc4)CC3)nc21	27	-3%	-1%	11µM*	14%
COCc1[nH]nc2c1C(c1ccc(OC)c(OC)c1)C(C#N)=C(N)O2 (centres undefined)	4	1%	0%	-11%	5%
COc1ccc(N2C(=O)C3CCCN3C2c2ccccc2OC)cc1 (centres undefined)	u	u	-1%	-14%	1%
CC(=O)NC1C(=O)N=C(SCC(=O)Nc2c(C)cccc2C)NC1=O (centres undefined)	x	u	1%	x	x
CCCCN(CC)CCCNC(=O)C1CCCN(c2ncnc3c2nc2n3CCCCC2)C1 (centres undefined)	x	x	x	x	-13%[46 µM]
O=C(NCc1ccccc1)N[C@@H](Cc1ccccc1)C(=O)O	u	14%	0%	-6%	-11%
COc1cccc(-c2ccc(SCC(=O)c3ccccc3)nn2)c1	x	u	-2%	x	-20%[46 µM]
Cc1noc(C)c1COc1cccc(C(=O)Nc2ccc(OCc3ccccc3)cc2)c1	-18	2%	-11%	-9%	13%
O=C1CC(NCc2ccc3c(c2)OCO3)C(=O)N1CCc1ccccc1 (centres undefined)	0	14µM*	-1%	-19%	7%
Cc1[nH]ccc(=O)c1OCc1ccc(Cl)cc1	-124*	10%	3%	-13%	1%
CC(C)O/C(=N\S(=O)(=O)c1ccc(Cl)cc1)c1ccccc1	u	-2%	-4%	-9%	-6%
Cc1ccc(Cn2ncc(Cl)c(Cl)c2=O)cc1	-105*	25µM*	1%	-8%	-12%
COC(=O)c1cc(-c2ccc3ccccc3c2)[nH]c(=O)c1C#N	x	u	-2%[7.66 µM]	u	x
COc1ccc(/C=C2\CCn3c2nc2cc(C(=O)O)ccc2c3=O)cc1OC	x	x	x	x	-3%[46 µM]
Cc1ccc(N(CC(=O)NCc2ccncc2)S(C)(=O)=O)cc1Cl	-84*	u	x	x	-9%
CCN(CC)CC(=O)N1c2ccccc2Sc2ccc(Cl)cc21	-100*	1%	-1%	-15%	-9%
O=C(NC(=S)Nc1ccc(NC(=O)c2ccco2)cc1)c1ccccc1	-88*	u	-4%	-10%	-6%
O=C1CC(c2cc(Br)ccc2F)c2cc3c(cc2N1)CCC3 (centres undefined)	-97*	8%	-4%	-10%	u
CN1c2cc3c(cc2N=C(c2ccc(C(=O)O)cc2)c2ccccc21)C(C)(C)CCC3(C)C	x	9%	-2%	0%	x
CN1CCN(C2CC(=O)N(c3ccc4c(c3)OCCO4)C2=O)CC1 (centres undefined)	23	u	-5%	-4%	-1%
N#C/C(=C\c1ccc(O)c(O)c1)C(=O)NCCCc1ccccc1	8	u	2%	32µM*	u
CN(C)c1ccccc1CN1CCCN(Cc2ccccc2N(C)C)C1c1ccncc1	x	u	-6%[7.66 µM]	-9%	x
Cc1cc(C)nc(N/C(=N/S(=O)(=O)Cc2ccccc2)Nc2ccccc2)n1	-22	13µM*	0%	-13%	-6%
CCN1CCN(c2ncnc3c2cnn3-c2ccccc2)CC1	u	u	3%	-8%	-3%
O=S(=O)(c1ccc2c(c1)OCCO2)N1CCC(O)(c2ccc(Cl)cc2)CC1	-125*	u	-2%	-12%	u
SMILES	PNC assembly inh	ALDH1A1 block	Luc counter	HPGD inh	LMNA splice mod
O=C(Cc1ccc(NC(=O)N2CCCCc3ccccc32)cc1)NCc1cccc(Br)c1	x	x	x	x	-12%[46 µM]
CCCCn1c(SCC(=O)N2CCC(C)CC2)nc2cc(S(N)(=O)=O)ccc21	u	8%	1%	28µM*	3%
Cc1onc(-c2ccccc2Cl)c1C(=O)NC1C(=O)N2C1SC(C)(C)C2C(=O)O (centres undefined)	x	-12%	-5%	u	x
CCOC(=O)Cc1csc(NC(=O)NC2(C(F)(F)F)Oc3ccc(Cl)cc3O2)n1 (centres undefined)	u	-8%	2%	-18%	u
O=C1[C@H]2[C@H]3[C@H](O)[C@H](O)C/C(=N/OC[C@@H](O)COCc4ccco4)[C@H]3CC[C@@H]2C(=O)N1Cc1ccc2c(c1)OCO2	x	2%[13.5 µM]	x	x	x
CC(C)NC(=O)[C@H]1C[C@@H]1[C@H](NC(=O)OCc1ccccc1)c1ccccc1	x	-1%	0%	-9%	x
O=C1S/C(=C/c2ccc(N3CCOCC3)o2)C(=O)N1Cc1c(F)cccc1Cl	-28	0.13µM*	-4%	-19%	6%
Cc1nn(CCc2n[nH]c(=S)n2C)c(C)c1Br	19	-14%	-2%	-12%	6%
O=C(CN(c1ccc(Cl)cc1)S(=O)(=O)c1ccc(Cl)c([N+](=O)[O-])c1)NCCc1ccccc1	x	25µM*	0%	x	x
O=S(=O)(c1ccc(N=C2NN=C(c3cc(F)ccc3F)CS2)cc1)N1CCOCC1	x	28µM*	x	x	x
CCN(CC)C(=O)C1CCCN(c2ccc([N+](=O)[O-])cc2/C=N/NC(=O)c2ccc([N+](=O)[O-])cc2)C1 (centres undefined)	38	u	3%	-7%	4%
CCCC(=O)c1ccc(N2CCCCCC2)c(F)c1	0	u	1%	16µM*	-3%
Cc1ccc[n+](-c2nc([O-])sc2C=O)c1	x	-3%	-1%	x	-15%[46 µM]
Cn1c(=O)c2c(nc(N3CCCCCC3)n2CC(O)COc2ccccc2)n(C)c1=O (centres undefined)	35	1.6µM*	-2%	-9%	-1%
N#CCCN(Cc1cccnc1)C(=O)c1sc2cc(F)ccc2c1Cl	-6	-3%	-2%	7.1µM*	u
CCN=C1S/C(=C\c2cn(C(C)=O)nc2-c2ccccc2)C(=O)N1CC	-2	u	1%	u	-2%
COc1ccc(OC)c(-n2c(C)cc(C=O)c2C)c1	x	5.6µM*	1%	x	-3%[46 µM]
O=C(CCS(=O)(=O)c1cccc2nonc12)N1CCN(c2ccc(F)cc2)CC1	-7	u	2%	-12%	-17%
Cc1cc(C)c2cc(CN(CC3CCCO3)C(=S)NCc3ccco3)c(=O)[nH]c2c1 (centres undefined)	x	16µM*	-5%	x	u
COc1ccc(OCc2cccc(C(=O)Nn3cc([N+](=O)[O-])cn3)c2)cc1	-99*	-1%	-7%	-33%	-18%
Cc1ccc(C)c(NS(=O)(=O)c2ccc(NC(=O)c3ccco3)cc2)c1	-100*	-1%	3%	-7%	u
O=C(NNS(=O)(=O)c1ccccc1)C1CCN(S(=O)(=O)c2ccc(Cl)cc2)CC1	-100*	-3%	3%	-3%	-7%
C/C(Cl)=C/Cn1c(N2CCCC2)nc2c1c(=O)n(C)c(=O)n2C	-11	-3%	-2%	1%	u
Cc1ccccc1C(=O)NC(=S)Nc1ccc(S(=O)(=O)N2CCN(C)CC2)cc1	41	10µM*	-4%	u	-5%
CC(C)(C)NC(=O)C1CCN(C(=O)c2ccc(-c3ccccc3)cc2)CC1	u	12%	5%	-13%	u
Cc1ccc(NC(=O)CNc2ccc(N3CCOCC3)cc2)cc1S(=O)(=O)N(C)C	x	10µM*	2%	x	-2%[46 µM]
CCCCOc1cccc(C(=O)NNC(=S)NC2CCCCC2)c1	u	-15%	0%	-11%	u
CCOC(=O)C(NCc1ccccn1)(NC(=O)c1cccnc1)C(F)(F)F (centres undefined)	-86*	-5%	2%	-6%	-3%
N#C/C(=C\c1c[nH]c2ccccc12)C(=O)c1ccc(O)c(O)c1	x	u	-5%	3.5µM*	u
O=c1oc2ccccc2cc1-c1ccc(O)cc1	7	u	-4%	u	-6%
